# Assay results published in PubChem BioAssay AID540333 (Southern Research Specialized Biocontainment Screening …, 2011).
# Hit rate of the full screen: of about 10,000 compounds, about 320 (3.2%) were called active. The sample holds actives, similar compounds and a random draw of the others, so the mix is not that of the screen. No stated cut-off is given here; in the data, active means CPE inhibition mostly above about 9.1% (no sharp cut-off); inactive means mostly below about 7.2%.
# Experiment: antivirals protecting cells from dengue CPE – CPE readout, HTS (AID 540333)
# Settings: Dengue virus CPE inhibition in host cells, at 20 µM; stronger effect = higher value
row,SMILES,CPE inhibition
1,COC(=O)C1=C(c2ccc(S(C)(=O)=O)cc2)C[C@@H]2CC[C@H]1N2C(=O)NCc1ccc(C(F)(F)F)cc1,0.31% (inactive)
2,CCC(=NCCC(c1ccccc1)c1ccccc1)c1c(O)[nH]c(=O)[nH]c1=O,2.3% (inactive)
3,C/C(=N\Nc1ccccc1)c1c(O)n(Cc2ccccc2)c(=O)[nH]c1=O,inactive
4,Cc1c(C(c2ccc(O)cc2)c2c(O)c3ccccc3oc2=O)c(=O)n(-c2ccccc2)n1C (stereo not given),0.205% (inactive)
5,N#CC(C#N)=Cc1ccc(-c2ccccc2F)o1,12.6% (active)
6,O=C(Nc1ccccc1)c1c(O)[nH]c(=O)[nH]c1=O,inactive
7,CCCNC(=O)N1[C@H]2CC[C@@H]1C(C(=O)OC)=C(c1cc3ccccc3o1)C2,4.1% (inactive)
8,c1ccc(-c2[nH]c(-c3ccccc3)[n+](CC3CO3)c2-c2ccccc2)cc1 (stereo not given),16.7% (active)
9,COc1ccc(/C=C/C(=O)c2c(O)n(CCC3=CCCCC3)c(=O)[nH]c2=O)cc1,9.38% (active)
10,COC(=O)C1=C(c2ccc(F)cc2F)C[C@@H]2CC[C@H]1N2C(=O)NCCOc1ccccc1Cl,3.74% (inactive)
11,CN(C)S(=O)(=O)c1cc(NC(=O)COC(=O)Cc2ccccc2)ccc1Cl,inactive
12,CCCc1nc2ccc(Br)cc2c(=O)n1-c1ccc([N+](=O)[O-])c(C(F)(F)F)c1,0.98% (inactive)
13,COC(=O)C1=C(c2ccc(C(C)=O)cc2)C[C@@H]2CC[C@H]1N2C(=O)N1CCCCC1,inactive
14,CN1c2ccc([N+](=O)[O-])cc2CC2(C(=O)NC(=O)NC2=O)C1c1ccccc1 (stereo not given),inactive
15,COC(=O)C1=C(c2cc3ccccc3o2)C[C@@H]2CC[C@H]1N2C(=O)NCc1cccc2ccccc12,16.2% (active)
16,Cc1ccc(CN2C(=O)CN=C(c3ccccc3)c3ccccc32)cc1,9.14% (active)
17,O=C1CN=C(c2ccccc2)c2cc(Br)ccc2N1Cc1cc(=O)n2ccccc2n1,0.155% (inactive)
18,COC(=O)C1=C(c2ccc(F)cc2F)C[C@@H]2CC[C@H]1N2C(=O)NC(C)C,inactive
19,O=C(NCCCN1CCOCC1)C(Cl)(Cl)Cl,inactive
20,CN1c2ccc([N+](=O)[O-])cc2CC2(C(=O)NC(=O)N(c3ccccc3)C2=O)C1c1ccccc1 (stereo not given),15.4% (active)
21,O=C(/C=C/c1ccc2c(c1)OCO2)c1c(O)n(CCC2=CCCCC2)c(=O)[nH]c1=O,4.09% (inactive)
22,O=C(N/N=C/c1c(O)n(CCc2ccccc2)c(=O)[nH]c1=O)c1ccncc1,0.65% (inactive)
23,O=C(N/N=C/c1c(O)n(CCC2=CCCCC2)c(=O)[nH]c1=O)c1ccccc1,0.065% (inactive)
24,CC(ON1CC1(C(F)(F)F)C(F)(F)F)(C(N)=O)C(N)=O (stereo not given),0.53% (inactive)
25,CC(C)N1C(=O)NC(=O)C2(Cc3cc([N+](=O)[O-])ccc3N(C)C2c2ccccc2)C1=O (stereo not given),1.19% (inactive)
26,Cc1ccc(-n2c(O)c(/C=N/N3CCOCC3)c(=O)[nH]c2=S)cc1,0.115% (inactive)
27,COC(=O)C1=C(c2cc3ccccc3o2)C[C@@H]2CC[C@H]1N2C,0.83% (inactive)
28,CN1C(=O)C(=Cc2ccc(N3CCOCC3)o2)C(=O)N(C)C1=O,inactive
29,CCOC(=O)CCCCCNC(=O)c1c(O)[nH]c(=O)[nH]c1=O,inactive
30,COC(=O)C1=C(c2ccc3ccccc3c2)C[C@@H]2CC[C@H]1N2C(=O)NC1Cc2ccccc2C1,6.91% (inactive)
